Consider 5 compounds from PubChem BioAssay.

Molecules are shown by their SMILES. Active and inactive are the calls of the source.

Assay [1] is described as follows: optical density shifts of acrAB sulA E. coli – strain DRC41, OD650, 48 h, E. coli filamentation inducer project, primary screen (AID 1152).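 Note: E. coli MC1000 strain DRC41 lacking acrAB efflux pump and sulA.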 The following applies: higher = more signal, called active from +8 up or from −8 down.
The nature of assay [2]: probe aLefty1 binding on compound microarray – biochemical, small-molecule microarray, 635/667 nm fluorescence, primary screen (AID 1153).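 Note: score merges spot fluorescence with signal-to-noise ratio from the scanned slide images.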 The following applies: higher = more signal.
A short description of assay [3]: plasmodial surface anion channel blockers, osmotic lysis – cell-based, P. falciparum Indochina, OD700, 1 h, primary screen (AID 1154). The settings on record: P. falciparum Indochina infected RBC osmotic lysis, higher = more signal, called active from +8 up or from −8 down.
The nature of assay [4]: plasmodial surface anion channel blockers, osmotic lysis – cell-based, P. falciparum Indochina, OD700, 2 h, primary screen (AID 1155).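 Note: lysis reports solute entry through the parasite surface anion channel PSAC.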 The following applies: P. falciparum Indochina infected erythrocytes, higher = more signal, called active from +8 up or from −8 down.
Assay [5] is described as follows: changes in parasitized red cell lysis, either direction – P. falciparum Indochina, OD700, 3 h, PSAC antagonist project, primary screen (AID 1156). The following applies: P. falciparum-infected erythrocytes, osmotic lysis, higher = more signal, called active from +8 up or from −8 down.
Assay [6] in a line: plasmodial surface anion channel blockers, osmotic lysis – cell-based, P. falciparum Indochina, OD700, 18 h, primary screen (AID 1157). The following applies: P. falciparum Indochina infected erythrocytes, osmotic lysis OD700, 18 h; higher = more signal, called active from +8 up or from −8 down.
A short description of assay [7]: S6 kinase pathway phospho-S6 level changes – cell-based, A549, cytoblot, luminescence, serum-stimulated, primary screen (AID 1158).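 Note: serum-stimulated A549 lung adenocarcinoma cells; signal is phosphorylated S6 detected by cytoblot immunostaining with HRP secondary.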 The settings on record: 5 h, higher = more signal.
The target in assay [8] is NADPH oxidase 2 (Homo sapiens) (UniProt P04839). Put plainly: compounds shifting NOX2 Amplex Red fluorescence – cell-based, HEK293-NOX2, PMA-stimulated, NOX inhibitor project, primary screen (AID 1159). Note: test concentration not given here. The settings on record: 45 min, higher = more signal, called active from +8 up or from −8 down.
Sequence of NADPH oxidase 2 (Homo sapiens) (P04839 whole entry, looked up): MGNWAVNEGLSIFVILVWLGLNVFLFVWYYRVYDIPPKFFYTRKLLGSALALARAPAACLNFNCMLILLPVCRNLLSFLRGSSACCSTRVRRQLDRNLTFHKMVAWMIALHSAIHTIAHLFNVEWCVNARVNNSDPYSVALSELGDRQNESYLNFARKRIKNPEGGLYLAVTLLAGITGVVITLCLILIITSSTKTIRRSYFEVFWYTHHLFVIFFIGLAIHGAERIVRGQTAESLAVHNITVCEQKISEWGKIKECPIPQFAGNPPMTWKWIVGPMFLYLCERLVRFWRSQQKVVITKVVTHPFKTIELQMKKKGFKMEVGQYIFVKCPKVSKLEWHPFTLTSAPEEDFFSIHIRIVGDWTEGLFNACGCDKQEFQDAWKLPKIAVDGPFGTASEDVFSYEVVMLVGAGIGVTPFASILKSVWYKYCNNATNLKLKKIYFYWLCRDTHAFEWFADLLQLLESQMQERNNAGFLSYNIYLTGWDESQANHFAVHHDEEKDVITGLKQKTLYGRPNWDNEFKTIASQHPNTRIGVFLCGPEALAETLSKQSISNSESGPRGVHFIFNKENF
Assay [9] addresses NADPH oxidase 4 (Homo sapiens) (UniProt Q9NPH5). Put plainly: compounds shifting NOX4 Amplex Red fluorescence – cell-based, HEK293-NOX4, tetracycline-induced, NOX inhibitor project, primary screen (AID 1160). The settings on record: HEK293-NOX4, Amplex Red H2O2 fluorescence, 45 min; higher = more signal, called active from +8 up or from −8 down.
In assay [10] the target is NADPH oxidase 5 (Homo sapiens) (UniProt Q96PH1). Put plainly: compounds shifting NOX5 Amplex Red fluorescence – cell-based, HEK293-NOX5, NOX inhibitor project, primary screen (AID 1161). The settings on record: HEK293-NOX5, ionomycin, 45 min, higher = more signal.
Sequence of NADPH oxidase 5 (Homo sapiens) (Q96PH1 whole entry, looked up): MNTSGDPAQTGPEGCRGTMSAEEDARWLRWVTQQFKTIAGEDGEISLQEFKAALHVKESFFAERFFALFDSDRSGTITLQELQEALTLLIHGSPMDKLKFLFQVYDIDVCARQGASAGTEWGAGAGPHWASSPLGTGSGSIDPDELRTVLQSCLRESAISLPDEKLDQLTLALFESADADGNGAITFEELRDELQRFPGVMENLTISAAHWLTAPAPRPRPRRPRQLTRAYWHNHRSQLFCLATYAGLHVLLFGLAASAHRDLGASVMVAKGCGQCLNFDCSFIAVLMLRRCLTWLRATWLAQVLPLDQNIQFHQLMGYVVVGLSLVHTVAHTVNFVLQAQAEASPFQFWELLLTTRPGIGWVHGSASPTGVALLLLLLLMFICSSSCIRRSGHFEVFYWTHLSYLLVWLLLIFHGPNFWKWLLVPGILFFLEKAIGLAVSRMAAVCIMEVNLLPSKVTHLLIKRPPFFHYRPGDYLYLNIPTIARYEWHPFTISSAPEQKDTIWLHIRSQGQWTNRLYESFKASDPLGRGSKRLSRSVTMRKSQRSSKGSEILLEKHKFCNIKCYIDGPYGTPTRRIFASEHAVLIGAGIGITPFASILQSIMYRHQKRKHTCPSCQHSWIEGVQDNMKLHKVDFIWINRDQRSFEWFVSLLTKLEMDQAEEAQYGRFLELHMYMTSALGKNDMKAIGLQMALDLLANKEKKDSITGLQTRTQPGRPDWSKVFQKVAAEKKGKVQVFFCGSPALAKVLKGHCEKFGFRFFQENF
The nature of assay [11]: compound effects on lung adenocarcinoma cell viability – A549, calcein-AM fluorescence, 48 h, basal, profiling panel (AID 1162). Note: test concentration not given here. The following applies: higher = more signal.
Assay [12] in a line: compound effects on differentiated 3T3-L1 adipocyte viability – cell-based, 3T3-L1 adipocytes, calcein-AM fluorescence, 48 h, basal, profiling panel (AID 1163). Note: test concentration not given here. The following applies: 3T3-L1 adipocytes viability, higher = more signal.
A short description of assay [13]: compound effects on hepatocellular carcinoma cell viability – HepG2, calcein-AM fluorescence, 48 h, basal, profiling panel (AID 1164). Note: test concentration not given here. The following applies: higher = more signal.
Assay [14] in a line: compound effects on multiple myeloma cell viability – MM1S, calcein-AM fluorescence, 48 h, basal, profiling panel (AID 1165).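 Note: viability of MM1S multiple myeloma cells under basal unstimulated conditions; test concentration not given here.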 The following applies: higher = more signal.
Assay [15] can be described thus: calcein-AM signal in unstimulated myeloma cells – cell-based, calcein-AM fluorescence, 48 h, PK04 Diversity Set, profiling panel (AID 1166).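 Note: cells grown under basal conditions without added stimulus; test concentration not given here.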 The settings on record: RPMI8226 myeloma viability, higher = more signal.
Assay [16] can be described thus: JC-1 mitochondrial signal, unstimulated HepG2 cells – cell-based, JC-1 fluorescence, 24 h, 100 nL compound, profiling panel (AID 1167). Note: test concentration not given here. The settings on record: HepG2 mitochondrial potential, higher = more signal.
Assay [17] can be described thus: JC-1 mitochondrial signal, unstimulated adipocytes – cell-based, JC-1 fluorescence, 3T3-L1 adipocytes, 24 h, 100 nL compound, profiling panel (AID 1168). Note: test concentration not given here. The following applies: JC-1 mitochondrial fluorescence, higher = more signal, called active from +8 up or from −8 down.
Assay [18] in a line: JC-1 mitochondrial signal, unstimulated myeloma cells – cell-based, JC-1 fluorescence, RPMI8226, 24 h, 100 nL compound, profiling panel (AID 1169). Note: test concentration not given here. The following applies: JC-1 mitochondrial potential fluorescence, higher = more signal.
A short description of assay [19]: JC-1 mitochondrial signal, unstimulated MM1S myeloma – cell-based, JC-1 fluorescence, 24 h, 100 nL compound, profiling panel (AID 1170). Note: test concentration not given here. The settings on record: MM1S mitochondrial potential, higher = more signal.
Assay [20] is described as follows: resazurin metabolic signal in A549 cells – cell-based, resazurin fluorescence, 24 h, PK04 Diversity Set, profiling panel (AID 1171). Note: test concentration not given here. The settings on record: A549 viability, higher = more signal, called active from +8 up or from −8 down.

Sequence of NADPH oxidase 4 (Homo sapiens) (Q9NPH5 whole entry, looked up): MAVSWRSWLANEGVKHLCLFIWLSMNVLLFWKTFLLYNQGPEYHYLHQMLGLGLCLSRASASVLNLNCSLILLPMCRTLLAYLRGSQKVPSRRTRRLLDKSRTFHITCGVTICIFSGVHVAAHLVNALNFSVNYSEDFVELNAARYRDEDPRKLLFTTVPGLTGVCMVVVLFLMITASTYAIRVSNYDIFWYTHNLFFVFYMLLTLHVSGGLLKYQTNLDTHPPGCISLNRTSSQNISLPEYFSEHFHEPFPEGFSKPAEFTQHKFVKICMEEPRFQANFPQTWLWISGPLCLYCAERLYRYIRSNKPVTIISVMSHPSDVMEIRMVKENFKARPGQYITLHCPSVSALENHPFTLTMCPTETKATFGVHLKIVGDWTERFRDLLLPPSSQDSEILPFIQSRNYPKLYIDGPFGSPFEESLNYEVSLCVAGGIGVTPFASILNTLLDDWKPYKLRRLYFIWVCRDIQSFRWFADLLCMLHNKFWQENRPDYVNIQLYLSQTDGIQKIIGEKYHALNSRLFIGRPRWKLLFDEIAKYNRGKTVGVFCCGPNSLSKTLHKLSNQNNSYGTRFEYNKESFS

For `CCC(=O)[C@]12O[C@@]3([C@@H]4C(=O)OCC[C@@H]41)N(Cc1ccccc1)C(C)=C(C(=O)OC)[C@@H](c1ccccc1)N3C2=O`, the z-score in assay [1] is 0.57 (inactive); in [3], 0.34 (inactive); in [4], -1.22 (inactive); in assay [5], 0.573 (inactive); in assay [6], -1.74 (inactive); in assay [7], 0.21. Further, the z-score was 1.2 (inactive) in assay [8]; 0.785 (inactive) in assay [9]; 0.538 in assay [10]; 0.997 in assay [11]; 0.873 in assay [12]; -0.356 in assay [13]. In addition, the z-score in [14] is 0.0552; in [15], 1.08; in [16], 0.499; in assay [17] it was 0.995 (inactive); in assay [18] it was -0.752; in assay [19] it was -0.226. In [20], the z-score is 0.26 (inactive). Also, in assay [2], the composite z-score is -0.243.

Consider `O=C(NCC(O)CO)[C@]1(Cc2ccccc2)N=C(c2ccc(OCCCO)cc2)O[C@@H]1c1ccccc1` (stereo not given in full), for which the z-score in [1] was 0.738 (inactive); in [3] it was 25.1 (active); in [4], 12 (active); in assay [5] it was 0.267 (inactive); in [6] it was 0.35 (inactive); in assay [7], 0.807. In addition, the z-score in assay [8] was 0.489 (inactive); in [9] it was 1.68 (inactive); in assay [10] it was 1.7; in assay [11], -0.798; in [12], 1.91; in assay [13], -2.22. The z-score in assay [14] is -1.26; in assay [15], -1.08; in assay [16], -1.81; in [17], 1.03 (inactive); in assay [18], 0.159; in assay [19], 0.245. Besides, the z-score in assay [20] is 0.519 (inactive). In assay [2], this compound had a composite z-score of 1.39.

`CCC1=C2CN(Cc3ccccc3Br)[C@@H]([C@@H](O)Cc3ccccc3)C2C=CCC1` (stereo not given in full): the z-score in assay [1] is 0.625 (inactive); in [3], 4.02 (inactive); in assay [4], -0.96 (inactive); in assay [5], -0.115 (inactive); in assay [6], -1.8 (inactive); in assay [7] it was 1.56. The z-score in assay [8] is -0.306 (inactive); in [9], -4.86 (inactive); in assay [10], -4.65; in assay [11], 0.596; in [12], 2.48; in assay [13], 0.155. Further, the z-score is -3.24 in assay [14]; -3.99 in [15]; 1.42 in assay [16]; -0.473 (inactive) in assay [17]; -0.981 in assay [18]; -2.18 in [19]. The z-score in assay [20] was 1.07 (inactive). The compound further registered a composite z-score in assay [2] of -0.101.

For the compound `COC(=O)C1=CC(c2ccc(CO)cc2)=CC(C2CC2)N(Cc2sc3ccccc3c2Cl)C=C1C(=O)OC` (stereo not given), the z-score in [1] is -0.248 (inactive); in assay [3], 13.7 (active); in assay [4] it was 0.815 (inactive); in assay [5], -0.994 (inactive); in assay [6], -1.07 (inactive); in assay [7], 0.983. Moreover, the z-score in assay [8] is -0.872 (inactive); in [9], -0.189 (inactive); in [10] it was -0.0786; in assay [11], -0.905; in assay [12], 1.77; in [13], -0.651. The z-score is -2.62 in [14]; -4.22 in assay [15]; 1.72 in assay [16]; 0.982 (inactive) in assay [17]; -0.804 in assay [18]; -0.969 in [19]. The z-score in [20] was -1.3 (inactive). Besides, the composite z-score in [2] is 0.385.

On to `CCOC(=O)C1=CC[C@@H](c2ccccc2)N(S(=O)(=O)c2ccc(C)cc2)[C@H]1C`, for which the z-score in assay [1] is -1.29 (inactive); in [3], 3.28 (inactive); in [4], 1.03 (inactive); in [5], -0.392 (inactive); in [6], 0.215 (inactive); in assay [7], -0.343. The z-score is 0.21 (inactive) in assay [8]; -0.291 (inactive) in assay [9]; 0.0997 in assay [10]; -1.54 in assay [11]; -0.956 in [12]; -1.21 in assay [13]. Further, the z-score in [14] was -1.6; in assay [15], -1.77; in assay [16] it was 3.96; in [17], 0.775 (inactive); in [18], -0.198; in assay [19] it was -1.22. For the same compound, the z-score in [20] was 0.0723 (inactive). In assay [2], this compound yielded a composite z-score of 0.0668.
